# Source: PubChem BioAssay
# Bfl-1 A1 inh – inhibitors of the anti-apoptotic protein A1, read as caspase activation; MEF A1-2A-BIM cells, Caspase-Glo 3/7 luminescence, 3 h; percent of clofoctol response, vehicle zero; caspase activation, % (test concentration not listed); actives 0.066% (n = 330,000);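 active = over half of replicate activation scores above 10%, or exactly half above 10 with the replicate mean above 10; inconclusive = replicate mean below 10 yet half the replicates above 10; inactive = over half of replicates below 10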
# Beta cell apopt – beta cell apoptosis inhibition. INS-1E cytokine-induced death, ATP luminescence, 48 h; percent of positive-control rescue, neutral wells zero. actives 0.8% (n = 300,000). protection from apoptosis, % (test concentration not listed);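 active = Every replicate reaches about 75%, or at least half do and their mean reaches it too, limit read from the data; inconclusive = At least half of replicates reach the limit but their mean does not; inactive = Under half of replicates reach the limit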;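 note: 0% = cytokine-treated negative control wells and 100% = positive control rescue; higher means more ATP so stronger rescue from cytokine killing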
# Mdm2-MdmX inh – inhibitors of human Mdm2/MdmX interaction; SaOS-2 split-luciferase Mdm2/MdmX complementation, luminescence; inhibition, % at 8 µM; actives 3% (n = 330,000); AID 485346;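 active = inhibition of at least 50% at 8 µM in the primary screen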
# Target sequence (O15151 whole entry, looked up): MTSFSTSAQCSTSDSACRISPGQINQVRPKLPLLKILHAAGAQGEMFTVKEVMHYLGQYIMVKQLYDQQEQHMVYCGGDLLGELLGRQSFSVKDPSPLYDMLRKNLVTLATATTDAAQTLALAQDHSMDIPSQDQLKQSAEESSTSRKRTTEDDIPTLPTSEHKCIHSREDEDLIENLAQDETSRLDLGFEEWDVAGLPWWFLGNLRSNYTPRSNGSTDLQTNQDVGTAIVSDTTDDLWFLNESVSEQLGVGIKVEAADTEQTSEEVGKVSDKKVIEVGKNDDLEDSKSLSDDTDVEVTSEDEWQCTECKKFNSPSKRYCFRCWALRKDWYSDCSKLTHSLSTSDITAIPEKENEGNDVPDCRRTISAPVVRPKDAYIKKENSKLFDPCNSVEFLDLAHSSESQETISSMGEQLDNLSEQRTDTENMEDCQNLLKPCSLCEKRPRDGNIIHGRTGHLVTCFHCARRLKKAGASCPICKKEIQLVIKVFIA
# Target sequence (Q00987 whole entry, looked up): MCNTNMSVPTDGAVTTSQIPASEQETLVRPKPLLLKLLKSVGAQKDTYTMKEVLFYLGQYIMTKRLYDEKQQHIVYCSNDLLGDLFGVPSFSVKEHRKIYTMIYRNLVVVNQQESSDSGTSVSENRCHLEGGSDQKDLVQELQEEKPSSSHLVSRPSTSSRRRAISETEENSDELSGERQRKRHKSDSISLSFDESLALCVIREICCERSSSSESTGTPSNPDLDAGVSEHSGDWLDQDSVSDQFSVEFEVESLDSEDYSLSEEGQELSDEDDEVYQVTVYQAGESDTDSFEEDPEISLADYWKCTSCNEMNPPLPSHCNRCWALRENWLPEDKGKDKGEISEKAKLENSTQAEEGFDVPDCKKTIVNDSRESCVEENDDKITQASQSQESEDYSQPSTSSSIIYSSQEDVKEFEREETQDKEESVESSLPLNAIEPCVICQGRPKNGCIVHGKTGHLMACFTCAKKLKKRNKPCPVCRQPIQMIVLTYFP
# CSC inhib – cancer stem cell inhibition; cancer stem cell-like cells viability, luminescence; inhibition, % at 7.5 µM; actives 1.1% (n = 300,000); AID 2717; in the data active = inhibition above about 75%; inconclusive = no clear call, values can overlap the other calls; tested in HMLE shEcad cells
# aSyn UTR inh – 5' untranslated region of α-synuclein, MLPCN primary screen; actives 0.82% (n = 300,000); alpha-synuclein 5'UTR reporter, inhibitor activity; inhibition, % (tested at 7.5 µM); in the data active = inhibition above about 60%; inconclusive = no clear call, values can overlap the other calls;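 note: H4 neuroglioblastoma cells stably carrying SNCA 5'UTR luciferase fusion; 0% = DMSO wells and 100% = positive control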
# Mdm2-MdmX conf – confirmation of human Mdm2/MdmX interaction inhibitors. inhibition, % at 8 µM. shares compounds with Mdm2-MdmX inh. actives 55% (n = 10,000). Mdm2-MdmX binding, luminescent assay; in the data active = inhibition above about 40%
# FLuc counter – full-length luciferase inhibition in Mdm2/MdmX counter-screen. shares compounds with Mdm2-MdmX inh. SaOS-2 full-length luciferase counterscreen, luminescence. inhibition, % at 8 µM. actives 77% (n = 6,200). AID 504607;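 active = mean inhibition at 8 µM reaching about 37%, which flags the compound as non-specific, limit read from the data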;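 note: p53-null SaOS-2 cells with luciferase driven by a doxycycline-inducible promoter; compound on cells about two nights before reading with doxycycline added after day one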
# Starred values were filed as active, the others as inactive; ? = inconclusive; . = not tested or not shown; ! = a repeat was not active. Sampled rows, rich in hits. Any-hit rate of the full collection: about 4.1%.
SMILES,Bfl-1 A1 inh,Beta cell apopt,Mdm2-MdmX inh,CSC inhib,aSyn UTR inh,Mdm2-MdmX conf,FLuc counter
C(=C\c1ccco1)/c1nc2ccccc2[nH]1,-0.3,-0.6,-30.0,5.9,-140.6,.,.
Cc1ccc(C)c(S(=O)(=O)NCc2ccncc2)c1,0.4,8.9,12.5,10.2,-6.6,.,.
Cc1ccc(S(=O)(=O)C(NC(=O)c2ccccc2)=C(Cl)Cl)cc1,0.5,-7.1,65.3*,41.0,-59.9,23.4,.
CCOc1ccc(NC(=O)Nc2cccn(Cc3ccccc3)c2=O)cc1,0.8,0.2,6.9,11.8,-43.1,.,.
COc1ccccc1C1CCCN1Cc1nc(-c2ccc(C)s2)oc1C (stereo not given),0.2,1.4,75.4*,.,33.5,66.3*,52.3*
CCOC(=O)[C@H]1[C@H]2COc3ccc(OC)cc3[C@@H]2N2C(=O)CN(CC3CCCO3)C(=O)[C@@]12C (stereo not given in full),?,5.0,26.1,-23.7,.,.,.
COc1cc(/C(O)=C(\C#N)c2nc3ccccc3[nH]2)cc(OC)c1OC,1.1,2.1,22.3,-10.1,-37.7,.,.
Cc1ccc([N+](=O)[O-])cc1N(CC(=O)NC1CCCC1)S(C)(=O)=O,0.9,-3.5,16.3,-0.2,10.2,.,.
O=S1(=O)C=C(Sc2nnc(-c3ccccc3)o2)c2ccccc21,?,104.5*,80.1*,108.2*,-117.5,99.8*,50.4*
COc1ccccc1NC(=O)C1CCN(C(=O)NCc2ccccc2)CC1,0.7,-3.0,16.3,.,25.2,.,.
COc1cc(C(=O)NC(C)c2ccc(-n3ccnc3)cc2)cc(OC)c1C (stereo not given),0.2,0.1,16.9,-4.7,-2.2,.,.
O=C(CSc1ccc(F)cc1)Nc1ccc2c(c1)C(=O)NC2=O,-0.1,-4.5,7.4,-4.7,6.2,.,.
CCN(CC(=O)Nc1c(F)cccc1F)C(=O)COc1cccc2c1OC(C)(C)C2,-0.2,0.6,5.9,-4.7,-9.7,.,.
Cc1csc2sc(-c3ccnc(SCC(=O)NCc4ccccc4)n3)c(C)c12,0.6,.,56.0*,47.5,15.0,58.8*,85.7*
COc1ccc(-n2cnc3ccccc3c2=O)c([N+](=O)[O-])c1,1.0,-3.8,15.5,9.6,13.6,.,.
Cc1c(O)cccc1C(=O)N[C@@H](CSc1ccccc1)[C@H](O)CN1C[C@H]2CCCC[C@H]2C[C@H]1C(=O)NC(C)(C)C,0.3,13.5,56.4*,77.5*!,-23.2,17.6,.
O=C(c1cc(Br)ccc1O)N1CCN(S(=O)(=O)Cc2ccccc2)CC1,0.3,1.8,23.1,-3.1,.,.,.
CCN(CC)S(=O)(=O)c1ccc2c(c1)C(=NO)c1cc(S(=O)(=O)N(CC)CC)ccc1-2,-0.2,21.8,83.2*,85.4*,114.9*,67.8*,23.7
CCN(CC)CCCN(C(=O)c1cccc(C)c1)c1nc(-c2ccc(OC)cc2)cs1,1.3,.,55.9*,7.3,11.9,34.0,83.6*
O=C(Nc1ccccc1-c1nc2ccccc2s1)c1ccc(Br)o1,0.6,-1.0,60.2*,7.8,-8.5,6.3,.
COc1ccc(-c2cn[nH]c2-c2ccc(O)cc2O)cc1,0.8,-22.8,71.1*,-6.3,-25.7,69.5*,25.3
C=CCN1C(=O)C(O)(CC(=O)c2ccco2)c2cc(Br)ccc21 (stereo not given),-0.5,-3.7,58.9*,30.2,-15.1,35.1,.
COc1ccc(C2=NN(C(=O)/C=C/c3ccccc3)C(c3ccccc3)C2)c(OC(C)=O)c1 (stereo not given),0.4,21.7,58.2*,47.3,9.0,14.9,.
Oc1c(Cl)cc(Cl)c2cccnc12,.,.,.,.,12.7,.,.
C=CCNc1nnc(Cc2ccc(C(C)C)cc2)c(=O)[nH]1,-2.4,0.8,37.8,48.1,-31.9,.,.
COc1ccc(/C(N)=N/OC(=O)c2ccc(OC)c([N+](=O)[O-])c2)cc1OC,0.9,8.5,71.3*,-1.6,-3.5,31.3,.
CCOC(=O)N1CCC(NS(=O)(=O)c2cc(C(=O)OC)n(C)c2)CC1,0.0,-3.8,13.7,-1.8,7.0,.,.
COc1ccc2cc3c(N)nn(C(=O)Cc4ccc(Cl)cc4)c3nc2c1,-0.4,1.1,73.3*,10.0,6.3,59.5*,47.8*
O=c1cc(C(Cl)(Cl)Cl)oc2c1ccc1ccccc12,-0.7,72.7,97.8*,116.4*,-13.6,86.0*,51.6*
CCN1/C(=C/c2ccc3cc(C)ccc3[n+]2CC)Sc2ccccc21,-1.0,114.9*,97.3*,101.6*,99.9*,95.0*,7.9
